# Data from the supplement of paper PMC6555819.
# What was measured:
# Assay in all cases: PBM binding z-score (relative to random genomic background probes); higher = stronger binding; sequences stand for … in GC…GCGATTGACAGCGTAGAATGAAGG
# [1] = test system: RARb homodimer (NR concentration 270 nM)
# Summary of the method: (§1)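 Regression normalization was applied to scanned fluorescence from custom Agilent 4×180K protein-binding microarrays. Before scanning, arrays were incubated 1 h with ligand-free nuclear receptor dimers, and binding was detected with antibodies against each partner (one per run). Binding z-scores use the random background probes as reference.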
# [2] = test system: RARg:RXRa (NR concentration 270 nM, RXRa partner concentration 90 nM)
# Summary of the method: as §1
# [3] = test system: RARg homodimer (NR concentration 270 nM)
# Summary of the method: as §1
# [4] = test system: RXRa DBDmut IVT, anti-RXR (DBD mutation: RXRa K156A/R161A, NR concentration 90 nM)
# Summary of the method: as §1
# [5] = test system: RXRa homodimer (NR concentration 180 nM)
# Summary of the method: as §1
# [6] = test system: THRa:RXRa (NR concentration 90 nM, RXRa partner concentration 90 nM)
# Summary of the method: as §1
# [7] = test system: THRa homodimer (NR concentration 90 nM)
# Summary of the method: as §1
# [8] = test system: VDR homodimer (NR concentration 270 nM)
# Summary of the method: as §1
Sequence,PBM binding z-score [1],PBM binding z-score [2],PBM binding z-score [3],PBM binding z-score [4],PBM binding z-score [5],PBM binding z-score [6],PBM binding z-score [7],PBM binding z-score [8]
ACTTACGGATCAACGAGGTTATAGCACGCGTATA,0.98,0.642,0.684,0.778,1.46,1.83,0.943,1.39
TTACCAAGGTGAAGGTCGTTGCTCCCTCTGTAGA,2.04,1.25,1.15,0.573,1.59,2.37,1.06,1.43
GCAGACAGGTGAAACGCAGGCAACTCAGGGTGGC,-0.0684,0.39,0.237,-0.513,0.435,0.404,-0.656,-0.588
ATCGAAGGGTCGAGGTGAGTATAGAGAAAGGGAA,1.75,2.29,2.48,0.466,2.29,2.17,0.731,0.278
TCTTGTAGATCAGAAGGTTAAGAAAGCTGGCCAA,1.17,0.818,0.198,0.89,1.31,0.538,-0.485,-0.118
GCTGGGAGGACAAGGTCAGAGCTTTGTCCGTAGA,3.21,3.33,3.55,0.766,2.49,3.31,1.8,0.796
GCTAGTTGGTCAGTAAAAGGTCAGACACCGGTCG,4.8,4.68,4.27,0.252,3.55,2.64,0.737,0.607
GCGACTGGGGAAAAGCAGGTTACCATAAGGTTGG,0.416,-0.0185,-0.445,-0.805,0.275,1.25,0.0418,-0.6
CAGCCTAGATCAGGGCCAGTATAGGAGGAACGTT,-0.147,-0.262,-0.227,-0.728,-0.559,-0.634,-0.417,-0.384
CCTAGCAGGCCAATCTGGGTTACTCAAGGCTTGA,0.0666,-0.247,-0.0907,-0.131,-0.48,1.61,-0.596,-0.739
GATACAGGGTCAGCTAGAGGCCAGTGTATGGAAA,3.64,6.8,5.06,1.51,4.25,2.98,0.265,0.727
ATATGTAGGTTATAGGGTCATTCAGTTTGCGCAT,3.76,4.28,3.26,2.26,4.98,3.83,3.31,4.34
TAGCATAGGTCATGGGCCAGTATACCACGCGAAC,3.37,5.5,4.93,0.253,5.71,2.67,-0.279,0.267
TCAGACAGGTGAAGGTAACGCAGGTACGCAGTCG,0.708,0.407,0.419,0.772,1.05,1.01,0.208,-0.187
GCTTACGGGTCAAAGATTATAGCATGAATAGAAT,2.21,4.65,4.34,2.38,5.43,2.21,-0.519,0.811
TCTCGGAGGACACGAATGTCAGAGCTTTCCAGAG,0.771,0.642,1.42,0.518,0.168,1.23,0.52,-0.491
CGTCCAAGGTCCGCAGGTCAGTGAAAGCGACGTG,2.24,1.06,1.49,0.0611,0.267,1.04,0.0358,-0.00185
TATACAGGGTCAAAGGCTAGAGTACGAATGTCGA,3.57,5.5,5.45,2.73,6.82,3.44,1.01,3.25
CCTGCTAGGTCGTGGTCAGCTAATCTACAGTATG,1.21,0.958,1.4,0.759,0.607,0.876,0.18,-0.0912

Sequence,PBM binding z-score [1],PBM binding z-score [2],PBM binding z-score [3],PBM binding z-score [4],PBM binding z-score [5],PBM binding z-score [6],PBM binding z-score [7],PBM binding z-score [8]
ATATGTAGGTTAGCCGGGGTCATTCAGACTAGGC,4.07,4.69,3.57,2.39,6.32,5.21,2.99,5.54
GGAACGATGGCATTCGAGTTGATAGCATGGCGAT,-1.05,-0.259,-0.016,-0.146,-0.284,0.175,-0.974,-0.268
GCTGCTAGGTCAACTGATGGTCAGCTGAAGCTCG,3.56,5.1,5.51,1.55,2.82,3.12,1.05,-0.0434
CATACTAGGTCACAGAGGTCAAAGTCCGTGCGTA,5.73,7.31,7.56,3.27,7.91,4.72,3.18,6.84
GCTTGTCGATCAAGGTTAAGAAAGACTAAGCTAA,0.0989,0.457,0.385,-0.057,0.794,1.68,-0.268,-0.484
TTACCAAGGTGAGCTGAGGTCGTTGCTCCAACTC,1.57,0.912,0.763,0.505,1.26,4.78,2.1,1.93
GCGACTGGGGCAACAGCAGGTTACCATAACTTAA,0.882,0.815,0.776,-0.15,0.454,1.67,-0.275,-0.281
CCTTACGGGTCACTCCAGGTTGTAGCATCGGAGT,2.84,4.14,3.94,1.67,4.11,4.56,0.074,1.05
AGAACGAGGGCACGCTGCGTTGATAGCAGAGTAG,1.06,1.55,2.21,1.81,1.3,1.71,-0.00562,0.888
TCAAATAGGTAAATGCTAGGTGAAAGTCCGATCT,0.514,0.401,0.304,1.84,1.06,1.38,0.625,0.251
ATTGAAAGGTCGACGAGGTGAGTATACACCGTTT,3.13,4.19,4.05,1.2,4.31,3.89,1.14,1.58
TCTCGGAGGACACGATGGTCAGAGCTTTCCAGAG,0.682,0.274,1.24,0.266,0.00404,1.05,0.363,-0.307
CCTTACGGGTCAAGGTTTTAGCACGGGTGGTACG,3.11,4.62,4.4,0.499,5.16,2.51,0.113,0.742
GCGACTGGAGCAAAGCAGGTTACCATAAGGTTGG,0.0117,-0.319,-0.395,-0.723,0.0642,1.75,-0.495,-0.492
CTTCGGAGGACAACAGGAGGTCAGAGCTGCCAGA,3.55,3.73,3.57,0.619,2.19,2.97,1.1,1.45
TCTAGCAGGCCACAGGGTCACTCAAGAGGTACGG,3.28,3.5,2.75,0.4,3.39,2.94,1.16,2.07
ATATCTAGGTAACAAGTTCAGTGAAAGAGAGGAC,1.93,1.25,1.51,1.36,1.03,1.49,0.951,2.85
CCTACTGAGCCAAAAAGGTCATTGATGCCGATAA,4.22,4.3,4.1,1.49,5.03,2.86,1.05,2.73
CAAACTAAGTCAAGGTCAAAGTCGGTTTGTGCCA,4.04,4.35,4.17,2.72,4.85,4,3.38,4.09

Sequence,PBM binding z-score [1],PBM binding z-score [2],PBM binding z-score [3],PBM binding z-score [4],PBM binding z-score [5],PBM binding z-score [6],PBM binding z-score [7],PBM binding z-score [8]
TAGCCTAGGTCATGCGGGCCAGTATCGTGTCGGC,2.77,4.03,4.3,0.371,3.1,2.88,1.17,0.528
TCAGACATGTGAAGGTAACTCAGGTACGCAGTCG,-0.326,0.309,0.138,1.17,0.749,0.981,-0.032,-0.167
CCGACTGGGCCAGAAAGGTTACCATACCATCCGG,1.97,1.28,0.921,-0.772,1.58,1.04,-0.354,0.0109
TAGCCTAGGTCAGATCGGGCCAGAATACGCTATA,1.78,2.58,2.95,-0.569,1.29,4.06,-0.133,-0.288
ATCGAAAGGTCGTGAGGTGAGTGTACAGAAAGGC,3.06,4.52,4.11,1.26,5.06,3.48,1.71,1.41
AGAACGAGGGCAAGCTGAGTTGATAGCAGAGTAG,1.06,1.53,1.97,2.1,0.964,1.35,-0.471,1.36
CCTATTAGTTTACCATAAGGGCAACCGAAGCTCG,1.96,1.14,1.1,0.915,0.566,2.06,1.39,1.03
CCTACTAGGCCATTCAGAGGTCATTGATCATATG,4.46,4.99,3.55,2.14,4.11,3.42,2.03,3.93
TGTCAAAGTTCAAAGGAAACGTAAGTATCCACAC,3.37,5.07,5.18,3.95,4.12,1.62,-0.452,3.4
GCTAGTTGGTCAGTAAAAGGTCACAGACCGGTCG,5.24,5.64,5.2,0.262,5.7,3.79,1.68,1.13
CCTCGCAGGCCAATCTGGGTCACTCAAGGCTTGA,2.37,1.18,1.63,0.29,0.763,3.93,0.712,0.14
TCGAGTAGGTTAGTCGGGCCATTCAGCCAACATA,-0.0179,-0.285,-0.251,-0.153,-0.135,0.516,-0.252,-0.149
GCTAGTCGGTCAGTAAAAGGTCACACACCGGTCG,5.59,6.16,6.16,0.548,5.55,3.62,1.73,1.85
CCTTACGTGTCACTCCAGGTTATAGCATCGGAGT,1.36,0.925,1.27,1.09,0.845,3.43,1.14,1.24
GCTGCTAGGTCAACAGATGGTCAGCTAAAGCTCG,2.83,4.81,4.85,1.22,2.42,2.56,0.465,0.00157
TCGAGTAGGTTATCAATGGGGCATTCAGCTTTCT,0.483,0.919,0.272,0.822,0.432,0.0952,-0.223,-0.119
ACTATTAGTTGAGACGAGGGCATCCGATAGGTTG,0.79,0.519,0.799,0.829,0.473,2.29,0.321,1.38
ATATGTAGGTTACATCCCGGTCATTCAGGCTATG,2.44,2.92,1.76,0.814,1.44,2.18,1.44,1.12
